Measurements reported in the supplement of paper PMC4962491.
± gives the standard deviation of the averaged measurements.

What follows are compounds tested on FaDu (assay: mitochondrial oxygen consumption rate normalised to cell number, Z score vs plate DMSO wells; higher = higher oxygen consumption (negative = OCR reduction)). Conditions: 2 µM; treatment time 24 h; assay medium: 5 mM glucose, 5 mM pyruvate, 4 mM glutamine.
Description: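 Secondary screen: FaDu cells were incubated 24 h with the top 130 primary hits at 0.08, 0.4, 2 or 10 uM. Mitochondrial-specific OCR (basal minus antimycin A) was measured on a Seahorse XF96 in medium with 5 mM glucose, 5 mM pyruvate and 4 mM glutamine and normalised to Hoechst cell number. OCR score = (OCR - mean of plate DMSO wells) / SD of plate DMSO wells. Three repeats.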
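Note: compound exposure in DMEM (4 mM L-glutamine, 5 mM glucose), antimycin A injected at 2 µM after the basal reading and its residual OCR subtracted from basal.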

Row | Compound | mitochondrial oxygen consumption rate normalised
1 | CN(C)c1ccc(C(=C2C=CC(=[N+](C)C)C=C2)c2ccc(N(C)C)cc2)cc1 | -13.3 ± 0.17
2 | CCCCCCCCCCCCCCCC[N+](C)(C)C | -10.1 ± 0.48
3 | Cc1c2oc3c(C)ccc(C(=O)N[C@@H]4C(=O)N[C@H](C(C)C)C(=O)N5CCC[C@H]5C(=O)N(C)CC(=O)N(C)[C@@H](C(C)C)C(=O)O[C@@H]4C)c3nc-2c(C(=O)N[C@@H]2C(=O)N[C@H](C(C)C)C(=O)N3CCC[C@H]3C(=O)N(C)CC(=O)N(C)[C@@H](C(C)C)C(=O)O[C@@H]2C)c(N)c1=O | -9.57 ± 0.5
4 | O=C1C(O)=C([C@H]2CC[C@H](c3ccc(Cl)cc3)CC2)C(=O)c2ccccc21 | -0.111 ± 2.5
5 | CCCCCC(=O)O[C@]1(C(C)=O)CC[C@H]2[C@@H]3CCC4=CC(=O)CC[C@]4(C)[C@H]3CC[C@@]21C | 0.00301 ± 1.9
6 | COc1cc([C@@H]2c3cc4c(cc3[C@@H](O[C@@H]3O[C@@H]5CO[C@@H](c6cccs6)O[C@H]5[C@H](O)[C@H]3O)[C@H]3COC(=O)[C@H]23)OCO4)cc(OC)c1O | -7.82 ± 1.4
7 | Cc1cc(C2CCCCC2)n(O)c(=O)c1 | -3.51 ± 0.86
8 | CC(C)OC(=O)C(C)(C)Oc1ccc(C(=O)c2ccc(Cl)cc2)cc1 | 0.455 ± 1.1
9 | CCCCCCCCCc1ccc(OCCOCCOCCOCCOCCOCCOCCOCCOCCO)cc1 | -3.38 ± 0.78
10 | CC[C@@]1(O)C(=O)OCc2c1cc1n(c2=O)Cc2cc3c(CN(C)C)c(O)ccc3nc2-1 | -1.46 ± 1.6
11 | CCc1c2c(nc3ccc(OC(=O)N4CCC(N5CCCCC5)CC4)cc13)-c1cc3c(c(=O)n1C2)COC(=O)[C@]3(O)CC | 1.27 ± 0.31
12 | CCOc1ccc2nc3cc(N)ccc3c(N)c2c1 | -3.32 ± 0.28
13 | CCN(CC)CCCC(C)Nc1c2ccc(Cl)cc2nc2ccc(OC)cc12 (stereo unspecified) | -2.47 ± 1.1
14 | CNC(=O)c1cc(Oc2ccc(NC(=O)Nc3ccc(Cl)c(C(F)(F)F)c3)cc2)ccn1 | -1.86 ± 0.2
15 | COc1ccc(C[C@H](N)C(=O)N[C@H]2[C@@H](O)[C@H](n3cnc4c(N(C)C)ncnc43)O[C@@H]2CO)cc1 | -3.4 ± 2.1
16 | Cc1cc(CC(C)CC(C)(C)C)n(O)c(=O)c1 (stereo unspecified) | -4.87 ± 1.5
17 | CCCCCCCCCCCCC[N+](C)(C)Cc1ccccc1 | -11.5 ± 0.21
18 | Nc1c2ccccc2nc2ccccc12 | -2.4 ± 0.075
19 | CN(C)CCCN1c2ccccc2CCc2ccccc21 | -0.981 ± 1.9
20 | N=C(NCCCCCCNC(=N)NC(=N)Nc1ccc(Cl)cc1)NC(=N)Nc1ccc(Cl)cc1 | -0.184 ± 0.7
21 | Cc1cc(/C=C/c2ccc3cc(N(C)C)ccc3[n+]2C)c(C)n1-c1ccccc1 | -13.47 ± 0.04
22 | C=CC1=C(C)c2cc3[nH]c(cc4nc(cc5[nH]c(cc1n2)c(C)c5CCC(=O)O)C(CCC(=O)O)=C4C)c(C)c3C=C | 0.447 ± 0.95
23 | C[C@]12CC[C@@H]3c4ccc(O)cc4CC[C@H]3[C@@H]1CC[C@@H]2OC(=O)CCC1CCCC1 | 0.375 ± 0.83
24 | O=C(O[C@H]1CN2CCC1CC2)N1CCc2ccccc2[C@@H]1c1ccccc1 | 0.566 ± 1.2
25 | C[n+]1cc2c3c(ccc2c2ccc4cc5c(cc4c21)OCO5)OCO3 | -0.66 ± 2.1
26 | O=C(O)c1cc(/N=N/c2ccc(O)c(C(=O)O)c2)ccc1O | -0.373 ± 1.2
